From ChEMBL document CHEMBL1961873, “Compounds: GSK PKIS; Assays: Nanosyn kinase panel” (2012) come the findings set out here.

In test [1] the target is 5'-AMP-activated protein kinase catalytic subunit alpha-2 (Homo sapiens) (UniProt P54646). Conditions: at 1 µM.
In test [2] the target is T1, NUAK family SNF1-like kinase 1 (Homo sapiens) (UniProt O60285).
T1 sequence (whole entry): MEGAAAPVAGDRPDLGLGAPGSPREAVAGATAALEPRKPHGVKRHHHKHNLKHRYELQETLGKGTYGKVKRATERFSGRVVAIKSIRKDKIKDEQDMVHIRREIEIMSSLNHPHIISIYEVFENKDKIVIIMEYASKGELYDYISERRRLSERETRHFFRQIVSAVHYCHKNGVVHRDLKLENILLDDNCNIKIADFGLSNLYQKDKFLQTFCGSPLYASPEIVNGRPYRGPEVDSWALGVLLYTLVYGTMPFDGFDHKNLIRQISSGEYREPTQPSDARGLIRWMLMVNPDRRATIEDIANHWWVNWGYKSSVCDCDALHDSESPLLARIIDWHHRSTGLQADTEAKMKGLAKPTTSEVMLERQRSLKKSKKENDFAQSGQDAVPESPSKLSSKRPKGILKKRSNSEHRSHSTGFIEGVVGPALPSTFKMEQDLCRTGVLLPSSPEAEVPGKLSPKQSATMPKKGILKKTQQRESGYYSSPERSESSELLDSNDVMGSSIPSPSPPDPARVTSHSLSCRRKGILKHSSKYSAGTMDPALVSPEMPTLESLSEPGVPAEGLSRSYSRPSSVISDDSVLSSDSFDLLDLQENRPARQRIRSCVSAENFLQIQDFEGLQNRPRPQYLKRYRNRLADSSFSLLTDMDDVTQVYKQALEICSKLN
Conditions: at 0.1 µM.

Test [3] has as its target T1, NUAK family SNF1-like kinase 1 (Homo sapiens). The following applies: at 1 µM.
In test [4] the target is T2, Serine/threonine-protein kinase BRSK1 (Homo sapiens) (UniProt Q8TDC3).
T2 sequence (whole entry): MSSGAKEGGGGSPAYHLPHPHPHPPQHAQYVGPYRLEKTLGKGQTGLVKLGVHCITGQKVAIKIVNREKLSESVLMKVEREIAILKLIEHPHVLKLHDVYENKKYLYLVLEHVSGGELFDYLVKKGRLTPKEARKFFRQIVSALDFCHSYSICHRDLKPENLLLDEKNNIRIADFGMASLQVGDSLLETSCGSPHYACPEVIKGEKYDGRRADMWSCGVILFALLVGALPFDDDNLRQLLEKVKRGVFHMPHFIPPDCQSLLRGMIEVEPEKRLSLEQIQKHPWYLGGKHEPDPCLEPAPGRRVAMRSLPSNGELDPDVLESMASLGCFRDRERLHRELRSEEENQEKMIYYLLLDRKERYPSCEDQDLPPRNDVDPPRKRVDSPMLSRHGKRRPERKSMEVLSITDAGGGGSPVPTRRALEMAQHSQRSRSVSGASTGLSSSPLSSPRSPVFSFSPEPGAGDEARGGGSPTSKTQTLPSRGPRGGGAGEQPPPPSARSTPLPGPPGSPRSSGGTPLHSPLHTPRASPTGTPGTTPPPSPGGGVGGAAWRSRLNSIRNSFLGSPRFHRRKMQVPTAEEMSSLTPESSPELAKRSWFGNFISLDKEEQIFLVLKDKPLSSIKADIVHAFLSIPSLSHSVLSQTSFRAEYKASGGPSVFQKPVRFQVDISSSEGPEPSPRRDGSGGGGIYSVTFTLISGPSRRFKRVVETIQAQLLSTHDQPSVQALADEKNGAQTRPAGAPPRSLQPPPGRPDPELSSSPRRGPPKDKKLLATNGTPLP
The following applies: at 0.1 µM.

For test [5], the target named is T2, Serine/threonine-protein kinase BRSK1 (Homo sapiens). Conditions: at 1 µM.
Test [6] concerns the target T3, Serine/threonine-protein kinase BRSK2 (Homo sapiens) (UniProt Q8IWQ3).
T3 sequence (whole entry): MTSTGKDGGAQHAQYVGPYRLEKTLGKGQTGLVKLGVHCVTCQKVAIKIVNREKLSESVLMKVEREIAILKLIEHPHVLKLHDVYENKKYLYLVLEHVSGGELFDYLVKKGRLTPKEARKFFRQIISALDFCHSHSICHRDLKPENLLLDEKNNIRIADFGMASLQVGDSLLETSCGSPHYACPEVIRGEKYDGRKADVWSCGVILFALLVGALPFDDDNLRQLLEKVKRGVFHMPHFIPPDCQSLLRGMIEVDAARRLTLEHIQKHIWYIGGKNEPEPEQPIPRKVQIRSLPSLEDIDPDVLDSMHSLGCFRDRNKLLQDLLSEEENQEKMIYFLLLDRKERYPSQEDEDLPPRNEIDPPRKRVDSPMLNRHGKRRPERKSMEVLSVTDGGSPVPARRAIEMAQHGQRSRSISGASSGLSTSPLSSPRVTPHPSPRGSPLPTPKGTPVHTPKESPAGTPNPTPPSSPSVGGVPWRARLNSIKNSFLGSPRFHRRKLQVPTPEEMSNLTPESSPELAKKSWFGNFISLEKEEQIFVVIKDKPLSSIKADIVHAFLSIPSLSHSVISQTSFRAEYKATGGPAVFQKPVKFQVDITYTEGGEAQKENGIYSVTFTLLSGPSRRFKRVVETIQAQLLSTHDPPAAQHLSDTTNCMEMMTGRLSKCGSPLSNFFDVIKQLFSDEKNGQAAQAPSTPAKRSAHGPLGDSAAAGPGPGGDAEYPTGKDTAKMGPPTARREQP
Conditions: at 0.1 µM.

Test [7] has as its target T3, Serine/threonine-protein kinase BRSK2 (Homo sapiens). Conditions: at 1 µM.
Test [8] addresses Calcium/calmodulin-dependent protein kinase type 1D (Homo sapiens) (UniProt Q8IU85). Conditions: at 0.1 µM.
Test [9] shares this target. Conditions: at 1 µM.
Test [10] addresses Calcium/calmodulin-dependent protein kinase type II subunit alpha (Homo sapiens) (UniProt Q9UQM7). The following applies: at 0.1 µM.
Test [11] has the same target. Conditions: at 1 µM.
The target in test [12] is Calcium/calmodulin-dependent protein kinase type II subunit delta (Homo sapiens) (UniProt Q13557). Conditions: at 0.1 µM.
Test [13] has the same target. Conditions: at 1 µM.
Test [14] addresses T4, Calcium/calmodulin-dependent protein kinase type IV (Homo sapiens) (UniProt Q16566).
T4 sequence (whole entry): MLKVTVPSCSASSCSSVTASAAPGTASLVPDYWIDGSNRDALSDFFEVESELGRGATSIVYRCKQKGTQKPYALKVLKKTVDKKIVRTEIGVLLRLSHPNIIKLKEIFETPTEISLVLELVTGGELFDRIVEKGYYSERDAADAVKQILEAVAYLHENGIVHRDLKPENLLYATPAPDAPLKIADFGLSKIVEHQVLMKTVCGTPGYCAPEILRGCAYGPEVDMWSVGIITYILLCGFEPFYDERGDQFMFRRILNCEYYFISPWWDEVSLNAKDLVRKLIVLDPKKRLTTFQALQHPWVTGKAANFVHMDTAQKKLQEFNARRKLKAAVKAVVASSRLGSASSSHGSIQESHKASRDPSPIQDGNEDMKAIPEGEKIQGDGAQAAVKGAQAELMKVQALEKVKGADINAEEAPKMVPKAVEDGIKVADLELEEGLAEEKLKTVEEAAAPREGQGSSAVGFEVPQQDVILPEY
Conditions: at 0.1 µM.

The target in test [15] is T4, Calcium/calmodulin-dependent protein kinase type IV (Homo sapiens). Conditions: at 1 µM.
For test [16], the target named is T5, Serine/threonine-protein kinase Chk1 (Homo sapiens) (UniProt O14757).
T5 sequence (whole entry): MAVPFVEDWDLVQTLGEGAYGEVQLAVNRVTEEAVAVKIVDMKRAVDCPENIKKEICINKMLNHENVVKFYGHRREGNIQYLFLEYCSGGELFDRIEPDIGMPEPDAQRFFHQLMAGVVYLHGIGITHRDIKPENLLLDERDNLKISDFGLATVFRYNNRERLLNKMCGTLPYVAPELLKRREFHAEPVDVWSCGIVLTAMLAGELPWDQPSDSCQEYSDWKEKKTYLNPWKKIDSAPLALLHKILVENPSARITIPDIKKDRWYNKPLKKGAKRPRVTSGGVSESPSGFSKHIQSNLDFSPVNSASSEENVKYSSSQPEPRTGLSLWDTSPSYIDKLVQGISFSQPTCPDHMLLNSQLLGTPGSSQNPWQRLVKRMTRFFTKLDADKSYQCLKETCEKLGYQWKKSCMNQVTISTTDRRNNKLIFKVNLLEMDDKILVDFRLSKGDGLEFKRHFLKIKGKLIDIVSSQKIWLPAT
The following applies: at 0.1 µM.

Test [17] has as its target T5, Serine/threonine-protein kinase Chk1 (Homo sapiens). The following applies: at 1 µM.
In test [18] the target is Serine/threonine-protein kinase Chk2 (Homo sapiens) (UniProt O96017). Conditions: at 0.1 µM.
Test [19] shares this target. Conditions: at 1 µM.
Test [20] has as its target Death-associated protein kinase 1 (Homo sapiens) (UniProt P53355). The following applies: at 0.1 µM.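 Further: reported figure is the mean inhibition of DAPK1.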

Sequence of Death-associated protein kinase 1 (Homo sapiens) (P53355 whole entry, looked up): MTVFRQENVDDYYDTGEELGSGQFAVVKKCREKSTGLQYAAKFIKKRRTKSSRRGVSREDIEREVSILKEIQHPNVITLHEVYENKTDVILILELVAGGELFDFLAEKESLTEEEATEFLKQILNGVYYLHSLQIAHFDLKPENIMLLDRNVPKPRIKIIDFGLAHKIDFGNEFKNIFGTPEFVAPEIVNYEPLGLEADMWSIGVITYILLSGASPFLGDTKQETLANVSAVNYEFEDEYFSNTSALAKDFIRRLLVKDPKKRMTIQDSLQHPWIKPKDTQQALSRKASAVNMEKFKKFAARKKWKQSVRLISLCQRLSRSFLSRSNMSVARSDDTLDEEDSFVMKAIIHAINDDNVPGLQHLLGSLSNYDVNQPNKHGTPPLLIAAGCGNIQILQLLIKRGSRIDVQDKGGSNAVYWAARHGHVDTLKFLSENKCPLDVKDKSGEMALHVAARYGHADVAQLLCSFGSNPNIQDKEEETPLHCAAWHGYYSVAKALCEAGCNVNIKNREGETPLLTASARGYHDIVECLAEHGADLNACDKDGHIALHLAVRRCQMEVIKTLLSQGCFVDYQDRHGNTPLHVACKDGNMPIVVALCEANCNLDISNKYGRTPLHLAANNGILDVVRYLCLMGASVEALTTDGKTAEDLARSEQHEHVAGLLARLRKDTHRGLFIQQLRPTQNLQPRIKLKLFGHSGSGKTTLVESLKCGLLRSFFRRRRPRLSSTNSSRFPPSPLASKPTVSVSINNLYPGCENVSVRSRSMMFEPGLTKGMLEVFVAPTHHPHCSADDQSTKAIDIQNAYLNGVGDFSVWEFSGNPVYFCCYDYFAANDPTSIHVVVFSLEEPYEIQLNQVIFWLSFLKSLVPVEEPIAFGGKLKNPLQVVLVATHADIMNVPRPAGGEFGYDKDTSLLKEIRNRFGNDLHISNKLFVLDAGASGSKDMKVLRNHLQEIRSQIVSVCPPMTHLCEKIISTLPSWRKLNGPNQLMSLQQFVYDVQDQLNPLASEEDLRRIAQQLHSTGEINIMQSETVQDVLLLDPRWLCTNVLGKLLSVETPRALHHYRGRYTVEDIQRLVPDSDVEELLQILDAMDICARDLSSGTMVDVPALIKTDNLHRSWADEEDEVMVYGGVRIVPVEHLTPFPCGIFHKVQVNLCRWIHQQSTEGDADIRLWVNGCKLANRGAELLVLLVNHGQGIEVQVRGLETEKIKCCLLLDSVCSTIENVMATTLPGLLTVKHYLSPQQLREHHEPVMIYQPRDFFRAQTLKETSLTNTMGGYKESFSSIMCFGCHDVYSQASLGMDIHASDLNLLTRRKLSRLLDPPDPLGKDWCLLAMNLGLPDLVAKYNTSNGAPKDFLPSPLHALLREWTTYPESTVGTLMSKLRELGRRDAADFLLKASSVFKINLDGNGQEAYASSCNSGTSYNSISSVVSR
Sequence of Calcium/calmodulin-dependent protein kinase type II subunit alpha (Homo sapiens) (Q9UQM7 whole entry): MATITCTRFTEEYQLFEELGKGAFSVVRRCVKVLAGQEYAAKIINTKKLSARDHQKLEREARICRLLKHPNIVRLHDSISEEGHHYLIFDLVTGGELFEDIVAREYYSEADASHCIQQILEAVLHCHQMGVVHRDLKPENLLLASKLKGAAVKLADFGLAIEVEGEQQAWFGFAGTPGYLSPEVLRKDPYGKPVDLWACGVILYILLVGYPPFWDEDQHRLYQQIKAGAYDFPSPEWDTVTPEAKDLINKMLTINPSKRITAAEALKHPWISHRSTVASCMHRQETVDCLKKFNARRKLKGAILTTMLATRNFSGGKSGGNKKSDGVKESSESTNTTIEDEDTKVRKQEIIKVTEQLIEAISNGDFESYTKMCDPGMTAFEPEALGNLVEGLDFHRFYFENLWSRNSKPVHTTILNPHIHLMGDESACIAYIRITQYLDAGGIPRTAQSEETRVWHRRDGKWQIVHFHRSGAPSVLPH
Sequence of 5'-AMP-activated protein kinase catalytic subunit alpha-2 (Homo sapiens) (P54646 whole entry, looked up): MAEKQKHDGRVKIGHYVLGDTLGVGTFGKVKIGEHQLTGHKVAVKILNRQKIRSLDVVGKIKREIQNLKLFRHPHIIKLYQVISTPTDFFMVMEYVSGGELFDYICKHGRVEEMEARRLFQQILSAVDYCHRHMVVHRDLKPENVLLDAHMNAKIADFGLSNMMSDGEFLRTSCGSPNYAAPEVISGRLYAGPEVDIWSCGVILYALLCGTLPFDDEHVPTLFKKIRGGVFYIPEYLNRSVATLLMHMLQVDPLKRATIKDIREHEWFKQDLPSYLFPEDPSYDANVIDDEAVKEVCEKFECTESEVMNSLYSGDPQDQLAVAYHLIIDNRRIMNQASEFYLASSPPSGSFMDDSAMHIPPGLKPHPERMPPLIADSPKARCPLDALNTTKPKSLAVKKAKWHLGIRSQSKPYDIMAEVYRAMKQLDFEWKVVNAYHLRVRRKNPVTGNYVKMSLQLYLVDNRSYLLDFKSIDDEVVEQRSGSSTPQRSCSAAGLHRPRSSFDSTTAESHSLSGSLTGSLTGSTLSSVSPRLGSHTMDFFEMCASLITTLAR
Sequence of Calcium/calmodulin-dependent protein kinase type II subunit delta (Homo sapiens) (Q13557 whole entry): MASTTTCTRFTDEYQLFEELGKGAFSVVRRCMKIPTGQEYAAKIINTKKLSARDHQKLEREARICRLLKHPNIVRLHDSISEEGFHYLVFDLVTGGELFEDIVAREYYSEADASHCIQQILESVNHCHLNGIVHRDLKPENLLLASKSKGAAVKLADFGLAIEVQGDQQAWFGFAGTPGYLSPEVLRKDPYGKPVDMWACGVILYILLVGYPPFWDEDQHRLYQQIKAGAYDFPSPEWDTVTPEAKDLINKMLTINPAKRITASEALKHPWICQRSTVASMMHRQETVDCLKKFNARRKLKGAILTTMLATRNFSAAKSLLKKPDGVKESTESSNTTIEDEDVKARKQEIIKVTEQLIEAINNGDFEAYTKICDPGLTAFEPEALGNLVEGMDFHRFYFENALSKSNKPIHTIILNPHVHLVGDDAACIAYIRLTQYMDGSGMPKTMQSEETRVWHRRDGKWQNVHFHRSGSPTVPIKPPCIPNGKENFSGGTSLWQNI
Sequence of Calcium/calmodulin-dependent protein kinase type 1D (Homo sapiens) (Q8IU85 whole entry, looked up): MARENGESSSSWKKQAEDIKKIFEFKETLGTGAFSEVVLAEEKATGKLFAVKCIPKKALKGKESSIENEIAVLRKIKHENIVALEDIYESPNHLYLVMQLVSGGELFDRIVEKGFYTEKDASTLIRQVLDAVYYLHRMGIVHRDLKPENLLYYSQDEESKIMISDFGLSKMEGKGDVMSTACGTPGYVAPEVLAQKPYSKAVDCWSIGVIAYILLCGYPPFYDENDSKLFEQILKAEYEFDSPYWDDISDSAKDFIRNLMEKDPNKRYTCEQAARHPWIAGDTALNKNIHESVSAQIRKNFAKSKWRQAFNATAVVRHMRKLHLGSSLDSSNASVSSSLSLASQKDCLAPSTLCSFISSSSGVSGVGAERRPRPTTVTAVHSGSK
Sequence of Serine/threonine-protein kinase Chk2 (Homo sapiens) (O96017 whole entry): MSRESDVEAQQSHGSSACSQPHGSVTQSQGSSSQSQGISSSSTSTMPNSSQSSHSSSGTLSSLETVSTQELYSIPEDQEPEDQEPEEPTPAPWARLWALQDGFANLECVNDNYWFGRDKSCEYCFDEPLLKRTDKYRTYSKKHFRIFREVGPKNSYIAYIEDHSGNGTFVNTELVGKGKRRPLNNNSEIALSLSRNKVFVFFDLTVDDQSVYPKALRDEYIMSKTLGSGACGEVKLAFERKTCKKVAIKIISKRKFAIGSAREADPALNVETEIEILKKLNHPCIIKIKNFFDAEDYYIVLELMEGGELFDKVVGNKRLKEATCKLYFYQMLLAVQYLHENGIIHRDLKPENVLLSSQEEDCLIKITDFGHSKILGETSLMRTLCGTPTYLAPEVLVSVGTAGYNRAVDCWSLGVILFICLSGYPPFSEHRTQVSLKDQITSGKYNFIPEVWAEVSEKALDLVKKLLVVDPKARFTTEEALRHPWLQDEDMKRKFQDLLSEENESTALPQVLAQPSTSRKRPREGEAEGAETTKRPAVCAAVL

As a reminder, the inhibition is the relative decrease from the control value, in per cent. For the compound `COc1cc(Nc2nccc(Nc3ccc4c(C)n[nH]c4c3)n2)cc(OC)c1OC`, the inhibition in [1] stood at 5.95%; in test [2], 10.4%; in [3], 35.5%; in test [4], 3.57%; in test [5], 3.29%; in test [6] it was 2.02%. In addition, the inhibition stood at 1.97% in test [7]; 3.39% in [8]; 6.21% in [9]; 4.54% in test [10]; 4.38% in test [11]; 3.41% in test [12]. The inhibition in [13] came out at 3.54%; in test [14] it was 1.45%; in test [15], 4.68%; in test [16], 1.45%; in [17], 3.35%; in test [18] it was 1.73%. Also, the inhibition was 9.02% in test [19] and 1.68% in [20].

For `N#Cc1c(NC(=O)c2ccc(F)cc2)sc2c1CCCC2`, the inhibition is 2.24% in test [1]; -1.13% in test [2]; 2.02% in test [3]; 1.51% in test [4]; 1.17% in [5]; 0.78% in test [6]. In addition, the inhibition was 2.38% in [7]; 0.76% in test [8]; 0.45% in test [9]; 0.66% in test [10]; -0.01% in test [11]; 0.08% in [12]. Further, the inhibition was 0.72% in test [13]; -0.9% in test [14]; 2.49% in [15]; 0.15% in test [16]; 0.56% in test [17]; -0.21% in [18]. Further, the inhibition in [19] turned out to be 0.73%; in [20], 0.39%.

For `CN1CCC(n2cnc(-c3ccc(F)cc3)c2-c2ccnc(Nc3ccccc3)n2)CC1`, the inhibition in test [1] is 2.34%; in test [2] it was -2.56%; in [3], 4.19%; in test [4], 0.59%; in test [5], 0.41%; in test [6] it was 0.56%. In addition, the inhibition turned out to be 1.93% in test [7]; 0.81% in test [8]; 1.85% in test [9]; 3.46% in test [10]; 1.68% in test [11]; 0.53% in [12]. The inhibition in test [13] is 2.35%; in [14], 0.11%; in test [15], 1.45%; in test [16] it was -0.4%; in [17] it was 1.3%; in [18], 1.2%. Besides, the inhibition was 2.71% in test [19] and 2.63% in [20].
